# Assay outcomes as filed in PubChem.
# Shown is part of a subset that was picked to be rich in hits.
# GRP78 ERSR act: qHTS for Inducers of the Endoplasmic Reticulum Stress Response (ERSR) in Human Glioma: qHTS; 0.02% of 420,000 active; Potency, µM, without a hit: at the highest dose activation, usual class: activators; AID 602332, 2012; U87-MG GRP78 promoter luciferase reporter, 16 h; note: series mostly up to about 76 µM; % of control where 0% means no effect; nearly all actives have a fitted effect of over 35% in size
#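 Stably transfected U87-MG glioma cells carrying a GRP78-based luciferase sensor; 16 h compound incubation. Luminescence end-point read 10 min after Bright-Glo addition at room temperature.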
# Sfp inh: qHTS Assay for Inhibitors of Bacillus subtilis Sfp phosphopantetheinyl transferase (PPTase). 4'-phosphopantetheinyl transferase ffp (Bacillus subtilis), Q9F4F7. Biochemical Sfp PPTase activity, qHTS. Potency, µM, for the others: largest response in the series, negative = inhibition, usual class: inhibitors. 3.5% of 310,000 active. AID 1490, 2009;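 note: the enzyme is Sfp with the accession as filed and its product quenches rhodamine fluorescence; 0% = enzyme reaction without inhibitor and -100% = no enzyme wells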
#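 After 15 min at room temperature with compound, 15 nM Sfp received 5 uM rhodamine-CoA plus 12.5 uM BHQ-2-ybbR (50 mM Hepes pH 7.6, 10 mM MgCl2). Rate came from the fluorescence difference over 30 min, ex 525/em 598 nm.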
# VDR inh: Inhibitors of the vitamin D receptor (VDR): qHTS | Vitamin D3 receptor (Homo sapiens), P11473 | VDR-SRC2-3 peptide fluorescence polarization, 2 h | Potency, µM, for the others: max response, negative = inhibition, actives largely listed as inhibitors | 0.93% of 400,000 active | AID 504847, 2011; note: % is set by controls: 0 for no effect and ±100 for the full control effect
# Target sequence (P11473 whole entry, looked up): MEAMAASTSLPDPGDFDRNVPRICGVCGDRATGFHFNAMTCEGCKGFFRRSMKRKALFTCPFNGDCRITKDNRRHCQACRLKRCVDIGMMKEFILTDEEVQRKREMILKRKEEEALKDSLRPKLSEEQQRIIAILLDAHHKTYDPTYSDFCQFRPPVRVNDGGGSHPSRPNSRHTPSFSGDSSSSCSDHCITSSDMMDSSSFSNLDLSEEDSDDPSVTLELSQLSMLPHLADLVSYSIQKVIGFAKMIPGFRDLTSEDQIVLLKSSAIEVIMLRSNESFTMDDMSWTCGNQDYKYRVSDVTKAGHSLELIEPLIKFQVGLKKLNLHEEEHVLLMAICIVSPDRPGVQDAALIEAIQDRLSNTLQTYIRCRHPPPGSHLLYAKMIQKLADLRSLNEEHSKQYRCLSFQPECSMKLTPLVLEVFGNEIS
#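 The screen uses fluorescence polarization to detect compounds that interfere with recruitment of the SRC2-3 coactivator peptide to VDR; plates are read after 2 h at room temperature.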
# 12-LOX inh: Primary qHTS assay for inhibitors of human arachidonate 12S-lipoxygenase (ALOX12): Round 2; purified 12hLO, xylenol orange hydroperoxide absorbance; Potency, µM (doses to about 108 µM), without a hit: top-dose activity change, negative = inhibition, usual class: inhibitors; 1.1% of 580,000 active; AID 1671190, 2021; note: % is set by controls: 0 for no effect and ±100 for the full control effect
#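 Purified human 12hLO (150 nM final) in 25 mM Hepes, 0.01% Triton X-100, pH 7.0 was preincubated 15 min at room temperature with compound. Then 40 uM arachidonic acid was added, 30 min. Hydroperoxide was read by Fe-XO absorbance ratio 573/405 nm.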
# G9a inh: qHTS Assay for Inhibitors of Histone Lysine Methyltransferase G9a; Histone-lysine N-methyltransferase EHMT2 (Homo sapiens), Q96KQ7; G9a H3K9 monomethylation, AlphaScreen, 2 h; Potency, µM (doses to about 102 µM), for the others: at the highest dose activity, negative = inhibition, actives largely listed as inhibitors; 8.8% of 350,000 active; AID 504332, 2011; note: % is set by controls: 0 for no effect and ±100 for the full control effect; nearly all actives have a fitted effect of over 75% in size
# Target sequence (Q96KQ7 913-1193 limits assumed): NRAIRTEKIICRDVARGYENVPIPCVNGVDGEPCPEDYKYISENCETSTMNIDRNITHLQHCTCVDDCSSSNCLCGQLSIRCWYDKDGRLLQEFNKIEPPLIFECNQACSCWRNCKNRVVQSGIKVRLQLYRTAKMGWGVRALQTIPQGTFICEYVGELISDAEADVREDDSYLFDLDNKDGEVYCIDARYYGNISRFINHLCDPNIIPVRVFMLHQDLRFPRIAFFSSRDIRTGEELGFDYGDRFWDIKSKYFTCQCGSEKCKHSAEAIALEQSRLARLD
#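 Using a bead-based AlphaScreen, monomethylated H3K9 product from 2 h room-temperature reactions (G9a 20 nM, peptide 500 nM, SAM 20 uM) was detected with 0.5 ug/mL rabbit anti-H3K9me1 antibody.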
# Active calls of the source: *; ? = inconclusive; · = no result given; [ ] = another dose, or the depositor's remark. Calls come from the whole dose curve; as a rule, active = well fitted curve in the direction sought with a large enough effect; inconclusive = small, poorly fitted or top-dose-only effect, or another doubt; inactive = no such curve, though single readings can be large; an effect the other way counts as inactive or inconclusive. Potency is the fitted concentration of half-maximal effect.
SMILES,GRP78 ERSR act,Sfp inh,VDR inh,12-LOX inh,G9a inh
CCN(CC)c1nc(N(C)C)nc(-n2cnc(SCc3ccccc3)n2)n1,·,·,·,-22%,·
COc1ccc(OC)c(NC(=O)C(C)OC(=O)c2ccsc2)c1 (configuration not stated),·,·,·,2%,·
COc1ccccc1OCc1ccc(C(=O)N2CCN(C(=O)c3ccco3)CC2)cc1,0%,-23%,8%,-2%,45µM*
Nc1nc(SCC(=O)Nc2ccc(Oc3ccccc3)cc2)n[nH]1,2%,-16%,-2%,10%,11%[59 µM]
Cc1ccc(-c2nnn(CC(=O)N3CCC(C)CC3)n2)o1,2%,22%,0%,4%,35µM*
Clc1ccc(SCc2cn3ccsc3n2)cc1,3%,-4%,14%,0%,-9%
CCOC(=O)c1c(C)nc(C)c(C(=O)OCC)c1-c1ccc(O)c(OC)c1,-2%,32µM*,?,?,8.9µM*
COc1cc2c(cc1C1C(C#N)=C(N)OC3=C1C(=O)CC(C)(C)C3)OCO2 (configuration not stated),-4%,10%,?,0%,-6%[0.501 µM]
COc1ccc(S(=O)(=O)Oc2ccc3c(c2)O/C(=C\c2cccc(C)c2)C3=O)cc1,·,·,·,-12%,·
COc1cccc(C=Nc2ccc(N3CCOCC3)cc2)c1O,-2%,1%,-5%,?,?
C=CCNCCCCOc1ccc(Br)cc1C,-8%,?,-6%,-23%,2.5µM*
O=C(NCc1ccncc1)c1cc(-c2ccccc2Cl)nc2ccccc12,·,·,·,-18%,·
CCOC(=O)c1c(C)nc2ccccc2c1-c1ccccc1,-3%,79µM*,0%,5%,0%[59 µM]
CC(=O)c1ccc(OCC(=O)NC2CCc3ccccc32)cc1 (configuration not stated),·,·,·,17%,·
O=c1c2cc(F)ccc2sn1-c1ccc(F)cc1,-4%,·,18µM*,·,7%[0.501 µM]
CCN1C(=O)CC(c2ccco2)Sc2ccccc21 (configuration not stated),-3%,40µM*,7%,-29%,50µM*
Cc1cccc(C)c1NC(=O)/C(C#N)=C\c1ccc(OC(F)F)cc1,·,·,·,-44%,·
CCN(c1ccc(NC(=O)COC(=O)c2ccc3ccccc3n2)cc1)C(C)C,-2%,3%,12%,5µM*,?
COc1ccc(-c2ccc3c(n2)sc2c(=O)[nH]c(=O)[nH]c23)cc1OC,·,-16%,·,·,3.5µM*
N#Cc1ccc(OCCOC(=O)c2ccccc2SCC2CCCO2)cc1 (configuration not stated),·,·,·,-18%,·
O=c1[nH]c2c(s1)C(c1ccco1)C1C3CCC(C3)C1S2 (configuration not stated),-2%,45µM*,-13%,170%,7.9µM*
CCOc1cc(/C=C/C(=O)c2ccc(F)cc2)cc(Br)c1OC,·,·,·,-4%,·
COCCn1c(N2CCN(Cc3c(Cl)cccc3Cl)CC2)nc2c1c(=O)[nH]c(=O)n2C,·,·,·,-7%,·
COc1ccc(/C=N/NS(=O)(=O)c2ccc(F)cc2)cc1COc1cc(F)ccc1[N+](=O)[O-],-3%,-26%,2%,-10%,6.3µM*
O=C(c1ccccc1)N1CCN(C(=O)c2ccccc2)CC1,-3%,3%,11%,0%,?
SMILES,GRP78 ERSR act,Sfp inh,VDR inh,12-LOX inh,G9a inh
O=C1CC(N2CCN(c3ccc(Cl)cc3)CC2)C(=O)N1c1ccc(F)cc1 (configuration not stated),-1%,1%,-7%,-4%,-12%
COc1cccc(-c2ncc3ccccn23)c1,-1%,-8%,-8%,?,7.1µM*
COc1ccccc1OC(C)C(=O)Nc1cccc(-c2nc3ccccc3s2)c1 (configuration not stated),-1%,·,10%,?,8.9µM*
Cc1ccc(SSc2cc(C)ccc2N)c(N)c1,2%,·,6.3µM*,10µM*,?
CCn1c(/C=C/c2ccc(O)c(O)c2)nc2ccccc2c1=O,2%,79µM*,-26%,14µM*,·
O=S(=O)(Nc1nc2ccccc2nc1N1CCN(CCO)CC1)c1cc(F)ccc1F,-2%,·,16%,479%,7.1µM*
CC1CCc2onc(C(=O)Nc3cccc(Cl)c3)c2C1 (configuration not stated),·,·,·,2%,·
Cc1noc(C)c1Cn1c(=O)c2c(ncn2CCC(C)C)n(Cc2ccccc2)c1=O,·,·,·,5%,·
CN(Cc1ccc(Cl)c(Cl)c1)C(=O)Cn1nnn(-c2cccs2)c1=O,·,·,·,-22%,·
COc1ccc2[nH]c(C)c(CCNC(=S)Nc3ccccc3C)c2c1,-1%,-2%,6%,?,50µM*
CC1(C)CC(=O)C2=C(C1)OC(N)=C(C#N)C2c1ccc(-c2ccc(Br)cc2)o1 (configuration not stated),·,·,·,20µM*,·
C=CCn1c(SCC(=O)NCc2ccco2)nc2sc3c(c2c1=O)CCCC3,-3%,26%,-9%,0%,20%
S=c1sc2c(s1)SC1c3ccccc3CC1S2 (configuration not stated),·,·,·,16µM*,·
CN(C)S(=O)(=O)c1cccc(C(=O)C2=C3SC=C(c4ccccc4)N3CC2)c1,-5%,56µM*,2%,-6%,?
CCNC(=S)NNC(=O)CSc1nc2ccccc2n1C,-1%,-6%,-12%,120%,·
CCn1cc(C(=O)O)c(=O)c2cc(F)c(N3CCN(C(=O)Nc4ccccc4)CC3)cc21,-5%,2%,8%,8%,40µM*
O=C1C2C3CCC(C3)C2C(=O)N1Cc1ccco1 (configuration not stated),-4%,-6%,-5%,-16%,-3%[59 µM]
CS(=O)(=O)N(Cc1csc(-c2cccs2)n1)C1CCN(C(=O)c2ccccc2Cl)CC1,·,·,·,1%,·
CCN(CC(=O)Nc1c(F)cccc1F)C(=O)c1cc([N+](=O)[O-])ccc1N1CCCCC1,-1%,·,2%,3%,14µM*
COCCNC(=O)c1cnn2c1NC(c1ccco1)CC2C(F)(F)F (configuration not stated),-7%,14%,22%,?,11%[59 µM]
O=C(COc1ccc(S(=O)(=O)NC2CCCCC2)cc1Cl)NCc1cccnc1,-3%,18µM*,9%,?,?
O=C(CSC(=O)c1ccccc1)Nc1ccccc1F,1%,·,79µM*,?,·
Cc1c(O)ccc(C(=O)CN2CCN(c3ccccc3)CC2)c1O,6%,10%,-7%,?,45µM*
Cc1ccccc1N1C(=O)CC(Sc2nnc(-c3ccccc3)o2)C1=O (configuration not stated),-17%,10µM*,-11%,35%,7.9µM*
O=C(NCc1ccc(Cl)cc1)NC1CC1,·,·,·,0%,·
